Laboratory results reported in PubChem BioAssay.
For part of these data: Potency and affinity values are given separately. Activity calls are given as the source filed them.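 The calls were made as follows, unless noted: active = primary screen activator hit with a dose response curve and TRPC4 channel activation at any tested dose; inactive = no activation, no dose response, or not a primary hit.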

What was measured:
[1] = test system: TRPC4 beta (transient receptor potential cation channel C4), mouse; experiment: activators of mouse TRPC4 channel, confirmation, cell-based, Fluo4 calcium, HEK293 TRPC4beta/mu-opioid, duplicates, 10 µM (AID 2426;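 active = fluorescence ratio normalized to control raised more than 50% in primary screen plus both repeat runs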); conditions: Fluo4 calcium fluorescence, at 10 µM; active compounds read high
[2] = test system: transient receptor potential cation channel C4 beta (TRPC4), mouse; experiment: activators of mouse TRPC4 channel, confirmation, cell-based, second round, Fluo4, HEK293 TRPC4beta/mu-opioid, 1 µM (AID 2461;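 active = primary screen active and over 50% activation in each of two duplicate runs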); conditions: Fluo4 calcium fluorescence, at 1 µM; active compounds read high
[3] = test system: TRPC4 (transient receptor potential cation channel C4 beta), mouse; experiment: positive allosteric modulators of mouse TRPC4, confirmation, cell-based, second round, Fluo-4, HEK293 TRPC4beta/mu-opioid, 1 µM (AID 2554;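 active = primary screen hit whose fluorescence ratio, in both repeats, exceeds the weak agonist control mean by 3 SD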); conditions: DAMGO EC20, Fluo-4 calcium flux, at 1 µM; active compounds read high
[4] = test system: TRPC4 beta (transient receptor potential cation channel C4), mouse; experiment: positive allosteric modulators of mouse TRPC4, confirmation, cell-based, Fluo-4, HEK293 TRPC4beta/mu-opioid (AID 2555;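 active = primary screen hit whose calcium fluorescence ratio, in both repeats, exceeds the weak agonist control mean by 3 SD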); conditions: DAMGO EC20, Fluo-4 calcium flux, at 10 µM; active compounds read high
[5] = target: Short transient receptor potential channel 4 (Mus musculus) (UniProt Q9QUQ5); experiment: inhibitors of mouse TRPC4 channel, confirmation, cell-based, Fluo4, HEK293 TRPC4beta/mu-opioid (AID 2636;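 active = calcium signal cut by more than 3 SD below the full-agonist control yet still positive, in both repeats and the earlier primary screen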); conditions: DAMGO, Fluo4 calcium flux, at 10 µM; active compounds read high
[6] = target: Short transient receptor potential channel 4 (Mus musculus) (UniProt Q9QUQ5); experiment: inhibitors of mouse TRPC4 channel, confirmation, cell-based, second round, Fluo4, HEK293 TRPC4beta/mu-opioid, 1 µM (AID 2637;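 active = calcium signal ratio cut to more than 3 SD under the fully stimulated control mean yet still positive, in both repeats and the primary screen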); conditions: Fluo4 calcium flux, DAMGO, at 1 µM; active compounds read high
[7] = target: Short transient receptor potential channel 4 (Mus musculus) (UniProt Q9QUQ5); experiment: mouse TRPC4 channel activators, dose response, cell-based, HEK293 TRPC4/mu-opioid, Fluo-4 calcium (AID 434937)
[8] = target: Short transient receptor potential channel 4 (Mus musculus) (UniProt Q9QUQ5); experiment: TRPC4 positive allosteric modulators, dose response, cell-based, HEK293 TRPC4/mu-opioid, Fluo-4 calcium, EC20 DAMGO (AID 434941;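 active = earlier screen potentiator hit that boosts the TRPC4 ion channel at some dose, with a dose response; inactive = no potentiation, no dose response, or not a prior hit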;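 also: calcium entry triggered by an EC20 dose of DAMGO at the co-expressed mu-opioid receptor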)
[9] = target: Short transient receptor potential channel 4 (Mus musculus) (UniProt Q9QUQ5); experiment: mouse TRPC4 channel inhibitors, dose response, cell-based, HEK293 TRPC4/mu-opioid, Fluo-4 calcium (AID 434942;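 active = primary screen inhibitor hit that blocks the TRPC4 channel at some tested dose, yielding a dose curve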)
[10] = target: Short transient receptor potential channel 6 (Mus musculus) (UniProt Q61143); experiment: inhibition of mouse TRPC6 channel, confirmation, selectivity assay for TRPC4 inhibitor project, cell-based, HEK293, membrane potential dye, duplicate (AID 434948;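 active = active in primary screen and both duplicates, each dropping signal beyond three positive-control SD with fluorescence still positive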); conditions: HEK293 TRPC6, membrane potential dye fluorescence, at 10 µM, stimulated with maximal-effect acetylcholine; active compounds read high
[11] = target: Short transient receptor potential channel 6 (Mus musculus) (UniProt Q61143); experiment: activation of mouse TRPC6 channel, confirmation, selectivity assay for TRPC4 activator project, cell-based, HEK293, membrane potential dye, duplicate (AID 434950;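 active = membrane potential signal rise above negative control mean plus 3 SD in both duplicates, also active in the earlier TRPC4 screen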); conditions: HEK293 TRPC6, membrane potential fluorescence, at 10 µM; active compounds read high
[12] = target: Short transient receptor potential channel 6 (Mus musculus) (UniProt Q61143); experiment: TRPC6 potentiation by TRPC4 potentiator hits, confirmation, selectivity assay for TRPC4 potentiator project, HEK293 cells, membrane potential dye, duplicate (AID 434952;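 active = compound raising the membrane signal above positive-control mean plus 3 SD in both repeats, and a primary screen hit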); conditions: HEK293 TRPC6, membrane potential dye fluorescence, at 10 µM, maximal acetylcholine added after compound; active compounds read high
[13] = target: Short transient receptor potential channel 4 (Mus musculus) (UniProt Q9QUQ5); experiment: calcium flux activators in TRPC4/5HT1a cells, counter-screen for TRPC4 activator project, cell-based, second counter screen, HEK293 TRPC4/5HT1a, Fluo-4 (AID 434977;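 active = calcium signal rise above buffer-control mean plus 5 SD in both duplicates, and also a hit in the primary screen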); conditions: Fluo-4 calcium flux, at 10 µM; active compounds read high
[14] = calcium flux inhibitors in TRPC4/5HT1a cells, confirmation, counter-screen for TRPC4 inhibitor project, cell-based, second counter screen, HEK293 TRPC4/5HT1a, Fluo-4 (AID 434978;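 active = primary screen active whose calcium signal fell more than 3 SD beyond the full-serotonin control mean in both duplicate plates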;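 also: serotonin given first at submaximal then at maximal dose after compound preincubation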); conditions: Fluo-4 calcium flux, at 10 µM, serotonin added to trigger calcium flux; active compounds read high
[15] = test system: TRPC4 (mouse), co-expressed with 5HT1a in HEK293; experiment: calcium flux potentiators in TRPC4/5HT1a cells, confirmation, counter-screen for TRPC4 potentiator project, cell-based, second counter screen, HEK293 TRPC4/5HT1a, Fluo-4 (AID 434979;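 active = signal rise over 3 SD above mean of control wells given weak agonist, in both repeats and first screen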); conditions: Fluo-4 calcium flux, at 10 µM, serotonin added at its EC20 dose; active compounds read high
[16] = calcium flux activation in mu-opioid HEK293 cells, confirmation, counter-screen for TRPC4 activator project, cell-based, HEK293 mu-opioid receptor line (AID 449723;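 active = hit in primary screen, with calcium signal over 5 SD above buffer well mean in both duplicates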;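 also: counter screen cells carry the mu-opioid receptor alone and lack TRPC4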); conditions: Fluo-4 calcium fluorescence, at 10 µM; active compounds read high
[17] = calcium flux enhancement in mu-opioid HEK293 cells, confirmation, counter-screen for TRPC4 allosteric potentiator project, cell-based, HEK293 mu-opioid receptor line (AID 449724;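 active = calcium signal rise more than 3 SD above the low-dose agonist control mean, in both duplicate plates and the primary screen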); conditions: Fluo-4 calcium flux, at 10 µM, compound added before EC20 DAMGO stimulus; active compounds read high

Short transient receptor potential channel 4 (Mus musculus), sequence (Q9QUQ5 whole entry, looked up): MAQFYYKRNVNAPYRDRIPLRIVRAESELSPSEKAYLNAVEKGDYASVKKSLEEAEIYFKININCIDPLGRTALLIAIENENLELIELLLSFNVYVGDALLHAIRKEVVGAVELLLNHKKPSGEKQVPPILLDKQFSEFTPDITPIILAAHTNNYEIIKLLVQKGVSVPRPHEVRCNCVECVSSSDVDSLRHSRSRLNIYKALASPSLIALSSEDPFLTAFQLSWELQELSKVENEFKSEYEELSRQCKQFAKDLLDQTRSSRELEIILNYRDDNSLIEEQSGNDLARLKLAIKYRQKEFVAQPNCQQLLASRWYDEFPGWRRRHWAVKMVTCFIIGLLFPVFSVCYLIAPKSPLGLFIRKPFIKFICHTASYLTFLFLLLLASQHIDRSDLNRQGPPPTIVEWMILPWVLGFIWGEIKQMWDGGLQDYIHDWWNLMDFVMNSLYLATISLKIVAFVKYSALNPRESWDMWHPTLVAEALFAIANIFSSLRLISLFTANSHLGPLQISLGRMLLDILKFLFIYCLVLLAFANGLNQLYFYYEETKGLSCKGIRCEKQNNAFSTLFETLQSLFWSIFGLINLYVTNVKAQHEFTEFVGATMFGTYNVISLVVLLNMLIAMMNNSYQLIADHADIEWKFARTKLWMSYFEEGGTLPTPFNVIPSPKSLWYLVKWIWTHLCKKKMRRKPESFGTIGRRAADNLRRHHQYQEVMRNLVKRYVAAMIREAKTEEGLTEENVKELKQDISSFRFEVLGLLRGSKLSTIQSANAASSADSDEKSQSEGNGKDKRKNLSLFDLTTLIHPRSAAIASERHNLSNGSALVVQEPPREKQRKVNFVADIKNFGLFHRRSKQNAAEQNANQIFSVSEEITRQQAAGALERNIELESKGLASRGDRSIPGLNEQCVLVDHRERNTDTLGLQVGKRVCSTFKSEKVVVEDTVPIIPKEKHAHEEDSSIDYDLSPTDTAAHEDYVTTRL
Short transient receptor potential channel 6 (Mus musculus), sequence (Q61143 whole entry, looked up): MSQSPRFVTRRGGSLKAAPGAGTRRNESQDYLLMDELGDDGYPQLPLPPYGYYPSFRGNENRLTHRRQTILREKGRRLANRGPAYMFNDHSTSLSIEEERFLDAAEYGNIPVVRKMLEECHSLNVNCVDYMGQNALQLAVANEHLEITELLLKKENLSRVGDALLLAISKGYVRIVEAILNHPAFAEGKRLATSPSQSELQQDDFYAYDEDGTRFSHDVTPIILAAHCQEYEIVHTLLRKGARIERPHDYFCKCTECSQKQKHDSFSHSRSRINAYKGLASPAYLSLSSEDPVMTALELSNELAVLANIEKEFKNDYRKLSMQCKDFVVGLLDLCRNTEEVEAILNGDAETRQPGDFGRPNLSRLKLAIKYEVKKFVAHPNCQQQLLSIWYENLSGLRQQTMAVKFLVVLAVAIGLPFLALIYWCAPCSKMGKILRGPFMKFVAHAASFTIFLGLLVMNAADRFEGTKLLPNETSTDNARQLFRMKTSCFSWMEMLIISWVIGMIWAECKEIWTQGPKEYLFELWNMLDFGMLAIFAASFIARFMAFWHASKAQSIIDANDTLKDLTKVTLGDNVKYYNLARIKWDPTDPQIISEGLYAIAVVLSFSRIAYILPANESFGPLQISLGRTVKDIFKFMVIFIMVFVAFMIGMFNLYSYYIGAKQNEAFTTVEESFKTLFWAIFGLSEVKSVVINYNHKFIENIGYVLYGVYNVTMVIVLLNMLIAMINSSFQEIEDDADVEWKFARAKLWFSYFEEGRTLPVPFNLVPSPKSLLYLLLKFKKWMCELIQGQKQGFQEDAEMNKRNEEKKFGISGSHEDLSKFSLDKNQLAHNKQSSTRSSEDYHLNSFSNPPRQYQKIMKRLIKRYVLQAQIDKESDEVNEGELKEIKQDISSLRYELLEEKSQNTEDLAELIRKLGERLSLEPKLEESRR

| SMILES | outcome [1] | outcome [2] | outcome [3] | potentiation [4] | outcome [5] | outcome [6] | outcome [7] | outcome [8] | outcome [9] | outcome [10] | outcome [11] | outcome [12] | outcome [13] | outcome [14] | outcome [15] | outcome [16] | outcome [17] | outcome [4] | potentiation [15] | potentiation [3] |
| --- | --- | --- | --- | --- | --- | --- | --- | --- | --- | --- | --- | --- | --- | --- | --- | --- | --- | --- | --- | --- |
| CCOC(=O)C(CCCCCOc1ccc([N+](=O)[O-])cc1)C(=O)OCC | inactive | inactive | inactive | 10% (active) | inactive | inactive | inactive | inactive | inactive | inactive | inactive | inactive | inactive | inactive | inactive | inactive | inactive |  |  |  |
| Cc1ccc(CN(C(=O)c2cc(=O)c3cc(Cl)c(C)cc3o2)C2CCS(=O)(=O)C2)cc1 (stereo not given) | inactive | inactive | inactive |  | inactive | inactive | inactive | inactive | inactive | inactive | inactive | inactive | inactive | inactive |  | inactive | inactive | inactive | 64% (active) |  |
| Cc1ccc(C(=O)c2no[n+]([O-])c2C(=O)c2ccc(C)cc2)cc1 | inactive | inactive |  | 89% (active) | inactive | inactive | inactive | inactive | inactive | inactive | inactive | inactive | inactive | inactive |  | inactive | inactive |  | 59.9% (active) | 23% (active) |
| CC(=O)c1nn(-c2cccc(Br)c2)cc1C(=O)c1cccc2ccccc12 | inactive | inactive | inactive |  | inactive | inactive | inactive | inactive | inactive | inactive | inactive | inactive | inactive | inactive | inactive | inactive | inactive | inactive |  |  |
| CCOc1cc(/C=C(\C#N)C(=O)Nc2cccc(C(=O)O)c2)cc(Br)c1OC(=O)c1ccc(OC)cc1 | inactive | inactive | inactive | 28% (active) | inactive | inactive | inactive | inactive | inactive | inactive | inactive | inactive | inactive | inactive |  | inactive | inactive |  | 16.7% (active) |  |
| CCOc1cc(/C=C2\CN(CC)C/C(=C\c3ccc(O)c(OCC)c3)C2=O)ccc1O | inactive | inactive | inactive |  | inactive | inactive | inactive | inactive | inactive | inactive | inactive | inactive | inactive | inactive | inactive | inactive | inactive | inactive |  |  |
| O=C(O)c1ccc(N2CCN(C(c3ccccc3)c3ccccc3)CC2)c([N+](=O)[O-])c1 | inactive | inactive | inactive |  | inactive | inactive | inactive | inactive | inactive | inactive | inactive | inactive | inactive | inactive | inactive | inactive | inactive | inactive |  |  |
| Cc1ccc(-c2nn(-c3ccccc3)cc2C(=O)Nc2ccc(C(=O)O)cc2)cc1 | inactive | inactive | inactive |  | inactive | inactive | inactive | inactive | inactive | inactive | inactive | inactive | inactive | inactive | inactive | inactive | inactive | inactive |  |  |
| C=CCn1c(=N)n(CC(O)COc2ccccc2OC)c2ccccc21 (stereo not given) | inactive | inactive | inactive |  | inactive | inactive | inactive | inactive | inactive | inactive | inactive | inactive | inactive | inactive | inactive | inactive | inactive | inactive |  |  |
| Clc1ccc2[nH]c3c(c2c1)CNCC3 | inactive | inactive |  | 12% (active) | inactive | inactive | inactive | inactive | inactive | inactive | inactive | inactive | inactive | inactive | inactive | inactive | inactive |  |  | 10% (active) |
| COC(=O)CC(NC(=S)NC(=O)c1ccccc1)c1ccc(Br)cc1 (stereo not given) | inactive | inactive | inactive | 35% (active) | inactive | inactive | inactive | inactive | inactive | inactive | inactive | inactive | inactive | inactive |  | inactive | inactive |  | 12.5% (active) |  |
| O=C(Nc1nc(N2C(=O)c3ccccc3C2=O)n(-c2ccccc2)n1)c1ccc(Cl)cc1 | inactive | inactive | inactive |  | inactive | inactive | inactive | inactive | inactive | inactive | inactive | inactive | inactive | inactive | inactive | inactive | inactive | inactive |  |  |
| CC(=O)Nc1nc2ccc(S(=O)(=O)N3CCCCC3)cc2s1 | inactive | inactive | inactive |  | inactive | inactive | inactive | inactive | inactive | inactive | inactive | inactive | inactive | inactive | inactive | inactive | inactive | inactive |  |  |
| O=S(=O)(NCCSc1nnc(-c2ccco2)n1-c1ccccc1)c1ccccc1 | inactive | inactive | inactive |  | inactive | inactive | inactive | inactive | inactive | inactive | inactive | inactive | inactive | inactive | inactive | inactive | inactive | inactive |  |  |
| O=[N+]([O-])c1cc(Cl)cc(/C=N/NC(=S)Nc2ccc(S(=O)(=O)N3CCOCC3)cc2)c1O | inactive | inactive | inactive | 15% (active) | inactive | inactive | inactive | inactive | inactive | inactive | inactive | inactive | inactive | inactive |  | inactive | inactive |  | 10.1% (active) |  |
